Gli-Sufu block = Gli-Sufu pathway antagonism | 0.74% of 340,000 active | Sufu-KO-LIGHT fibroblasts, Gli luciferase reporter luminescence | inhibition, % at 5 µM;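 active = inhibition above about 55%, limit read from the data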
697 NFkB inh = inhibitors of the PMA/ionomycin-induced NF-kB reporter in 697 B cells; 697 B-cell NF-kB luciferase reporter, 16 h; 0.33% of 330,000 active; inhibition, % at 4 µM; in the data active = inhibition above about 35%
NR2F2 inh = inhibitors of human COUP-TFII (NR2F2) | P24468 | HEK293T NGFI-A luciferase reporter, luminescence | inhibition, % at 8.6 µM | 0.7% of 370,000 active;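 active = inhibition above a per-plate cutoff, mean inhibition of test wells between control levels plus 3 SD, cut at about 38% in these data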;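 note: cells cotransfected with COUP-TFII expression vector driving the NGFI-A reporter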
Target sequence (P24468 whole entry, looked up): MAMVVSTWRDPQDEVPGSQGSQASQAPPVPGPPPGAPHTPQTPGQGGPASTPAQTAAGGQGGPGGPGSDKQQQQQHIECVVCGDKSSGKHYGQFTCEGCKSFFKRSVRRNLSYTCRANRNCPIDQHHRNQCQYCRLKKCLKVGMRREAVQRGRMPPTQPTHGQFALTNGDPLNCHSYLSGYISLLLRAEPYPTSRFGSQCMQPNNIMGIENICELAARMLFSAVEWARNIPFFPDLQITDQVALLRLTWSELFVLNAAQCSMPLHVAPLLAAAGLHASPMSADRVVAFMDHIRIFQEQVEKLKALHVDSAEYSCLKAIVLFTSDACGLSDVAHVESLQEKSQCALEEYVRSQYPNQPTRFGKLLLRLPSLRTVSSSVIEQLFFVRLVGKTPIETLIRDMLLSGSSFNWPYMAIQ
Jurkat NFkB inh = inhibitors of the PMA/ionomycin-induced NF-kB reporter in Jurkat cells; PMA/ionomycin-induced NF-kB luciferase reporter, luminescence; inhibition, % at 4 µM; 0.53% of 330,000 active; AID 435003; in the data active = inhibition above about 50%
H9c2 TAG inh = inhibitors of triacylglycerol accumulation. H9c2 cells, Nile Red lipid (TAG) fluorescence; cells loaded with 200 µM oleic acid. inhibition, % at 12.5 µM. 0.66% of 230,000 active;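 active = pattern-corrected inhibition of lipid staining of at least 50% with the nuclear-stain viability signal not falling by more than 50%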
Cardio protect = modulators protecting cardiomyocytes from myocardial damage; 0.63% of 360,000 active; AID 588492; protection from H2O2 cell death, % at 20 µM; H9c2 cardiomyocytes, H2O2 injury protection, ATPLite, 2 h;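 active = compounds giving at least 50% protection of heart cells from peroxide-induced death in the single-dose screen, raw or plate-pattern-corrected value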
VP16 Luc counter = counter-screen for COUP-TFII antagonists: inhibitors of VP16. inhibition, % at 8.5 µM. shares compounds with NR2F2 inh. HEK293 Gal4-VP16 luciferase reporter, luminescence. 25% of 2,500 active. AID 687007; in the data active = inhibition above about 13%
NR2F2 inh conf = confirmation of human COUP-TFII (NR2F2) inhibitors. shares compounds with NR2F2 inh. 45% of 2,500 active. AID 687008. inhibition, % at 8.5 µM. HEK293 NGFI-A luciferase reporter, luminescence;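 active = mean inhibition over three repeats above a set limit taken from the earlier primary screen, cut at about 38% in these data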
Hits are given with their value; – = inactive; · = no result given. In the library only some 2.6% were active in any assay of this set; here they are far more common.

SMILES	Gli-Sufu block	697 NFkB inh	NR2F2 inh	Jurkat NFkB inh	H9c2 TAG inh	Cardio protect	VP16 Luc counter	NR2F2 inh conf
COc1ccc(Cn2cc(CN3[C@@H](CC(C)C)COc4cccc(F)c4S3(=O)=O)nn2)cc1	·	·	–	·	·	·	·	·
Cc1ccc(S(=O)(=O)N2CCc3ccccc3CC2)cc1	–	·	66	·	–	–	–	50
CC(c1c[nH]c2ccccc12)c1cn(C)c2ccccc12 (stereo not drawn)	·	·	–	·	·	·	·	·
C#CCN(C[C@@H]1[C@@H](OC(=O)NCc2ccccc2)[C@@H](OC(=O)NCc2ccccc2)CN(C(=O)OC(C)C)N1C(=O)OC(C)C)S(=O)(=O)c1ccc(C)cc1	·	·	–	·	–	–	·	·
CC(C)(C)c1ccc(C(=O)Nc2cc(Cl)ccc2C(=O)O)cc1	·	·	–	·	·	·	·	·
Cc1ccc(S(=O)(=O)N(C)Cc2ccc(C(=O)N/N=C/c3ccc(OC(F)F)cc3OC(F)F)cc2)cc1	–	–	70	–	·	–	–	74
CCOC(=O)[C@]12CCCCC/C=C\1N(Cc1ccc(OC)cc1)C(=O)[C@H]2CC(=O)N1CCCC1	·	·	–	·	·	·	·	·
COc1cccc(C2c3c(ncn(-c4ccccc4)c3=N)Oc3ccc4ccccc4c32)c1OC (stereo not drawn)	·	·	–	·	·	·	·	·
CCOc1ccc(CCNC(=O)c2ccc3[nH]ccc3c2)cc1OCC	·	·	41	·	·	·	–	–
CC1(C)Oc2cc3oc(-c4cc(O)cc(O)c4)cc3cc2CC1O (stereo not drawn)	–	–	41.4	–	·	–	–	–
Cc1nc2cc(NC(=O)c3ccc(S(=O)(=O)N(C)c4ccccc4)cc3)ccc2o1	–	–	49	–	·	–	–	–
Cc1cc(S(=O)(=O)c2ccc(Cl)cc2)nc(S(=O)(=O)c2ccc(Cl)cc2)c1C#N	·	·	44.7	·	–	–	55.8	62.1
CCN1/C(=C/c2sc(-c3ccccc3C)c[n+]2C)Sc2ccccc21	90	·	90	·	–	–	16	86
CN(C)c1nc(C#N)nc(N2CCOCC2)n1	–	–	–	–	–	–	·	·
COc1cc(OC)c2c(-c3ccccc3)cc(=O)oc2c1C(CC(=O)N1CCCC1)c1ccc2c(c1)OCO2 (stereo not drawn)	–	–	–	–	–	–	·	·
COc1ccc(N(C(=O)c2ccncc2)S(=O)(=O)c2ccccc2)cc1	–	–	–	–	–	–	·	·
Cc1ccc(C)c(-c2nc3cc(N)ccc3o2)c1	–	–	42	–	–	–	–	–
CN1CCN(c2ccc3c(c2)Oc2ccccc2CN(Cc2cn(Cc4cccc(C(F)(F)F)c4)nn2)S3(=O)=O)CC1	·	·	–	·	·	·	·	·
CCCOc1ccc2ccccc2c1/C=N/n1c(C)nnc1-n1nc(C)cc1C	–	–	–	–	·	–	·	·
COc1ccc2[nH]c3c(NCCC4=CCCCC4)ncnc3c2c1	68	·	54	·	–	–	–	–
C=C1C(=O)[C@]23C[C@H]1CCC2[C@@]1(C)C(C[C@@H]3O)[C@](C)(C(=O)OC)CC[C@@H]1OC(C)=O (stereo partly drawn)	·	·	48.6	·	·	–	63.8	52.0
COc1cc(OC)c2c(c1)OC(c1ccc(OC)c(OC)c1)C(O)C2=O (stereo not drawn)	–	–	–	–	–	–	·	·
CC1CC(C)C(=O)C(C(CC2CC(=O)NC(=O)C2)OC(=O)CC(=O)c2ccccc2)C1 (stereo not drawn)	–	·	71	·	–	–	–	50
CC(=O)CCN1CCSCCS1(=O)=O	·	·	–	·	·	·	·	·
CCCCNc1ccc2c(c1)OC[C@H](Cc1ccccc1)NS2(=O)=O	·	·	–	·	·	·	·	·
SMILES	Gli-Sufu block	697 NFkB inh	NR2F2 inh	Jurkat NFkB inh	H9c2 TAG inh	Cardio protect	VP16 Luc counter	NR2F2 inh conf
COc1ccc(CCNC(=S)N2CCC(C(=O)c3ccc(F)cc3)CC2)cc1OC	–	–	43.2	–	–	–	–	–
COc1ccc2nc3cc(Cl)ccc3c(Nc3cc(C(C)C)c(O)cc3C)c2c1	–	–	–	–	·	–	·	·
Cc1cc(NC(=O)COC(=O)CNS(=O)(=O)c2c(F)cc(F)cc2Br)no1	–	–	85	–	–	–	–	–
O=C1/C(=C/c2ccccc2)CN(C(=O)CCN2CCOCC2)C/C1=C\c1ccccc1	–	·	57	·	–	–	35	–
COc1cc(F)ccc1CN1CCC(C(=O)Nc2ccc(Oc3ccccc3)nc2)CC1	–	–	40	–	·	–	–	–
CN(C)S(=O)(=O)Oc1cccc(C(=O)Nc2ccc(Cl)cc2)c1	–	–	44.8	–	–	–	–	–
Cc1ccc(NC(=S)NNC(=O)CSc2nnc(SCc3cccc4ccccc34)s2)cc1	·	·	–	·	·	·	·	·
CC(C)(C)c1ccc(C(=O)Nc2cccc3c(=O)[nH][nH]c(=O)c23)cc1	–	·	48.3	·	·	–	–	53.5
Cc1cc(C)n(Cc2ccc(NC(=O)c3ccc(COc4ccccc4Br)cc3)cc2)n1	–	–	63	–	·	–	–	–
Cc1ccc(S(=O)(=O)N2CCCC2C(=O)N2CCc3ccccc3C2)cc1C (stereo not drawn)	·	·	–	·	·	·	·	·
CC(COc1cc(F)cc(F)c1)CN1CCC(C(O)(c2ccccc2)c2ccccc2)CC1 (stereo not drawn)	·	·	–	·	·	·	·	·
O=c1cc(-c2ccco2)oc2c1ccc1ccccc12	–	–	–	–	–	–	·	·
O=C(c1cc(COc2ccc3ncccc3c2)on1)N1CCC(O)CC1	–	–	–	–	–	–	·	·
CCOc1ccc(N(CC(=O)Nc2c(C)n(C)n(-c3ccccc3)c2=O)S(=O)(=O)c2cccc3cccnc23)cc1	·	·	–	·	·	·	·	·
COc1ccc(C(=O)OCCN2CCN(C3CN(Cc4cn(Cc5cccc(C)c5)nn4)S(=O)(=O)C3)CC2)cc1OC (stereo not drawn)	·	·	47	·	·	·	–	–
COC(=O)C/C=C/[C@@H](C)[C@H](NC(=O)OCC(Cl)(Cl)Cl)c1ccc(-c2ccccc2)cc1	·	·	–	·	·	·	·	·
CC(=O)c1cccc(NC(=O)c2cnn3c(C)cc(C)nc23)c1	·	·	–	·	·	·	·	·
COc1cccc2c1C(=O)c1c(O)c3c(c(O)c1C2=O)CC(O)(C(=O)CO)CC3OC1CC(N(C)C)C(O)C(C)O1 (stereo not drawn)	85	·	45	·	–	–	28	–
O=C(NCc1ccccc1)c1cc(C2CCCN(C(=O)C3CCCCC3)C2)on1 (stereo not drawn)	·	·	101	·	–	–	–	–
COCC(C)n1c(C)cc(C(=O)CSc2nnnn2C2CCCC2)c1C (stereo not drawn)	–	–	41	–	–	–	–	–
NS(=O)(=O)c1ccc(CCNC(=O)CN2CCC(Cc3ccccc3)CC2)cc1	–	–	38	–	–	–	–	–
O=C1C=CC2C3C(=O)N(c4ccccc4)C(=O)C3C1N2Cc1ccccc1 (stereo not drawn)	–	·	60.1	·	–	–	16.9	–
O=C(CSc1nnc(-c2ccccc2)n1-c1ccc(Cl)cc1)Nc1cccc2ccccc12	·	·	–	·	·	·	·	·
CCN(CC)CCNc1ncnc2c1[nH]c1ccc(OC)cc12	·	–	·	–	·	·	·	·
Cc1ccc(NC(=O)c2cnc(N3CCN(c4ccccn4)CC3)c3ccccc23)c(Br)c1	–	·	38	·	·	–	–	39
CCOC(=O)COc1ccc(S(=O)(=O)NCc2ccncc2)cc1	–	–	49	–	·	–	–	–
CN1C=CC(=C2C(=O)c3ccccc3C2=O)C=C1	·	–	·	–	·	·	·	·

Screening results deposited in PubChem by several laboratories.
